M1 PAM parental = counter-screen for M1 PAMs: effect in parental CHO-K1 cells. ATP EC20, Fluo-8 calcium fluorescence; 0% at ATP EC20, 100% at ATP max. activation, % at 3 µM. 360,000 compounds, 0.02% hits. AID 602247;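 active means activation above the run cutoff, the mean activation of all test compounds plus 3 SD, cut at about 40% in these data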;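 further: peak over basal fluorescence ratio in a 140 s read after ATP addition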
M1 antag = human CHRM1 antagonism; CHO-K1 hM1, Fluo-8 calcium fluorescence, ACh EC80 antagonist; 360,000 compounds, 1.3% hits; inhibition, % at 3 µM; AID 588852;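 active means percent inhibition above its own plate's cutoff, namely the mean of that plate's compound wells plus 3 SD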;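 further: peak over basal fluorescence ratio during 140 s after agonist addition; 0% = ACh EC80 plus DMSO and 100% = DMSO alone without agonist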
Target sequence (P11229 whole entry, looked up): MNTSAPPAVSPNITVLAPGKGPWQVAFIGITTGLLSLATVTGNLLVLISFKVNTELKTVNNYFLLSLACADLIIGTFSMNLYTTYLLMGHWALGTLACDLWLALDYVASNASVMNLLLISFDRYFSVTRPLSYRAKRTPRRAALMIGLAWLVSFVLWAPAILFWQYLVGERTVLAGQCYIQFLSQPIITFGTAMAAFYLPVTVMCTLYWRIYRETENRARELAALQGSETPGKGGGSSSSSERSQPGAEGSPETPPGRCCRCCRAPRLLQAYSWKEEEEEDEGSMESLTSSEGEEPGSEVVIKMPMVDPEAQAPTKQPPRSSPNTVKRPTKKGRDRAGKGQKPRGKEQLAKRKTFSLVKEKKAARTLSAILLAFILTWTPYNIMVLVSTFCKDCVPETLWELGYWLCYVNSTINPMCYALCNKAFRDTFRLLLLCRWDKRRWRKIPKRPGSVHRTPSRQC
M1 ag parental = nonselective activator or artifact in parental CHO-K1 cells; Fluo-8 calcium fluorescence; scaled to maximal ATP response, vehicle zero; activation, % at 3 µM; 360,000 compounds, 0.48% hits; in the data active means activation above about 15%;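 further: untransfected CHO-K1 host cells lacking M1 receptor as counterscreen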
M1 ag = human M1 muscarinic receptor agonism; P11229; CHO-K1 hM1, Fluo-8 calcium fluorescence, agonist mode; 0% DMSO, 100% acetylcholine EC100; activation, % at 3 µM; 360,000 compounds, 0.33% hits; AID 588814;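 active means activation above the run's mean compound activation plus 3 SD, cut at about 16% in these data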;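 further: peak over basal fluorescence ratio within a 140 s kinetic read after compound addition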
CHO-K1 Ca antag = counter-screen for M1 antagonists: effect in parental CHO-K1 cells; AID 602250; ATP-induced calcium, Fluo-8 fluorescence; 360,000 compounds, 0.6% hits; inhibition, % at 3 µM;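 active means inhibition above a per-plate cutoff, the plate's mean sample inhibition plus 3 SD, cut at about 24% in these data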;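 further: 0% = DMSO plus EC80 ATP and 100% = DMSO alone without ATP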
CHRM1 PAM = potentiates human M1 receptor response to acetylcholine | CHO-K1 hM1, Fluo-8 calcium fluorescence, ACh EC20; 0% = ACh EC20, 100% = maximal ACh | activation, % at 3 µM | 360,000 compounds, 0.088% hits | AID 588819; in the data active means activation above about 19%, passing the limit was not always enough
* marks the source's active call; other numbers are inactive results; · = no result given. Compounds with a hit are over-represented: about 2.3% of the library has one in this group of screens.

SMILES	M1 PAM parental	M1 antag	M1 ag parental	M1 ag	CHO-K1 Ca antag	CHRM1 PAM
CCN(CC)CCCNC(=O)C1c2ccccc2Oc2ccccc21	18	49*	1	-9	-7	-26
CCOC(=O)N1CCN(c2c(-c3ccc(C(C)C)cc3)c(=O)c2=O)CC1	-7	6	-1	-1	26*	5
Fc1ccc(N2CCN(C(=S)NCc3ccco3)CC2)cc1	9	-4	2	-8	-6	-8
COc1ccc(C(C#N)CC(=O)c2ccc(OC)c(OCc3ccccc3)c2)cc1OC (stereo not drawn)	12	-16	5	-1	3	5
COc1ccccc1-c1cc(NC=O)c2ncc(-c3cccc(C(F)(F)F)c3)n2c1	-7	-24	0	5	-7	31*
O=C(COC(=O)C1CC2CCCC(C1)C2=O)NNC(=O)c1ccc([N+](=O)[O-])cc1 (stereo not drawn)	-2	-11	1	0	4	5
Cc1ccc(OCC(=O)OCC(=O)NC2CCS(=O)(=O)C2)cc1C (stereo not drawn)	-6	-7	0	-1	7	10
CCN1C(=C(C#N)C#N)C=Cc2cc(C)ccc21	9	9	1	-9	-2	-9
Nc1c(C(=O)CSc2n[nH]c(-c3ccccc3)n2)c(=O)[nH]c(=O)n1C1CC1	1	-27	0	2	-1	29*
COc1ccc(C(=O)COC(=O)CCCC(=O)NC2CCCCC2)cc1	0	-2	1	-2	-2	2
CN(CCN(C)C(C)(C)C)C(=O)C(c1ccccc1)c1ccccc1	-10	97*	1	-6	-2	-27
O=C(c1cccc(C(F)(F)F)c1)C1CCCN(Cc2ccc(OCCO)cc2)C1 (stereo not drawn)	0	66*	23*	-14	7	-32
CC(C)N=C(NS(=O)(=O)NC(=O)c1ccccc1)c1ccccc1	-5	-22	1	0	4	13
O=C(CCN1CCC2CCC(C2)C1)c1ccccc1 (stereo not drawn)	-17	-17	0	-4	1	4
CC(=O)c1cccc(-c2ccnc3c2CC(C(=O)Nc2ccc(Cl)c(C(F)(F)F)c2)O3)c1 (stereo not drawn)	6	-10	1	2	-10	2
COc1ccc(C2c3cc(OC)c(OC)cc3CCN2C(=O)c2ccccc2)cc1OC (stereo not drawn)	4	-1	0	0	0	3
CN1CCC(N(C)CC(=O)Nc2ccc3c(c2)OC(F)(F)O3)CC1	9	72*	0	-7	-9	-23
O=C(c1ccc(Cl)c([N+](=O)[O-])c1)N1CCN(Cc2ccc3c(c2)OCO3)CC1	1	-4	16*	-12	5	-4
COc1ccc(Cl)cc1NC(=O)NCC1CCN(Cc2cc(C)ccc2C)CC1	10	-4	16*	-5	-9	5
CC(=O)Nc1ccc(S(=O)(=O)N2CCN(C(=O)c3ncoc3-c3ccc(F)cc3)CC2)cc1	-16	3	1	-2	-5	1
Cc1ccc(CNC(=O)C(Cc2ccccc2)NS(=O)(=O)c2ccc(Br)s2)cc1 (stereo not drawn)	0	5	1	-7	-1	-8
CCN=C1SC(C(=O)Nc2cccc(C)c2)CC(=O)N1CC (stereo not drawn)	5	33*	4	3	15	-10
CCCCOc1ccc(C(=O)N2CCC(C)CC2)cc1	9	0	0	-4	-2	7
Cc1ccc(NC(=O)C2(C)CCCN(C(C)C)C2)cc1C (stereo not drawn)	-7	-2	0	-4	6	6
CCCn1c(=O)c(C(=O)NCc2ccccc2Cl)c(O)c2ccccc21	4	3	1	1	1	1
SMILES	M1 PAM parental	M1 antag	M1 ag parental	M1 ag	CHO-K1 Ca antag	CHRM1 PAM
CSCc1ccc(C(=O)OCC(=O)NC2CCCC2)o1	-2	-12	0	-4	-2	9
C=C1C(=O)[C@]23C[C@H]1CCC2[C@@]1(C)C(C[C@@H]3O)[C@](C)(C(=O)O)C[C@H](O)[C@@H]1O (stereo partly drawn)	14	-5	1	-2	4	8
Fc1ccc(N2CCN(Cc3cn[nH]c3-c3ccccc3)CC2)cc1	-11	14	0	1	4	-7
O=S(=O)(c1ccccc1)N1CCC(Oc2ccc(-n3cnnn3)cc2)CC1	-12	37	18*	2	2	-15
Cc1ccc(S(=O)(=O)N2C[C@H]3C(=O)C[C@@H]4C(=O)N(c5ccccc5)C(=O)[C@@H]4[C@@H]3C[C@H]2c2cccc(Cl)c2)cc1	-1	23	5	-2	31*	-6
CCN(CC)S(=O)(=O)c1ccc(Cl)c(NC(=O)COc2ccc(OC)cc2)c1	0	0	0	-4	6	-3
CCOC(=O)c1ccc(NC(=O)CCc2nc(-c3ccccc3)no2)cc1	4	31*	6	0	6	-10
CCOC(=O)C1=C[C@@H](C(C)C)N(S(=O)(=O)c2ccc([N+](=O)[O-])cc2)[C@H]1c1ccccc1	-8	58*	3	-6	16	-22
COc1ccccc1OCC(=O)NNC(=O)Nc1ccccc1	-5	3	0	1	3	4
Cn1c(SCC(=O)N2CCN(S(=O)(=O)c3ccccc3)CC2)nc2ccccc21	-7	8	4	-5	-12	-11
O=S(=O)(c1cccc(Cn2nnc(-c3ccccc3)n2)c1)N1CCOCC1	-1	14	16*	2	-5	-11
CCc1ccc(Nc2n[n+](-c3ccccc3)c(-c3c(Cl)cccc3Cl)s2)cc1	-3	49*	21*	19*	8	-26
CCN1CCN(c2ncnc3c2sc(=S)n3-c2ccccc2)CC1	8	-6	2	-10	2	2
CCN(C1CCCCC1)S(=O)(=O)c1ccc(S(=O)(=O)NCc2ccncc2)cc1	-6	35*	18*	-1	-15	-22
CCOC(=O)c1cc(C)n(-c2c(C)n(C)n(-c3ccccc3)c2=O)c1C	4	34*	1	-5	-4	-14
CC(=O)c1c(C)[nH]c(C(=O)CN2CCN(S(=O)(=O)c3ccccc3[N+](=O)[O-])CC2)c1C	9	3	19*	1	-15	-13
O=C(CN1CCOCC1)Nc1ccccc1-c1ccccc1	-7	3	0	-4	10	6
Cc1c(O)cc2c(c1O)C(=O)CC(c1ccccc1)O2 (stereo not drawn)	-14	102*	26*	58*	85*	-33
CCC(c1nnnn1Cc1ccc(OC)cc1)N1CCN(c2ccc(OC)cc2)CC1 (stereo not drawn)	-15	-4	0	-2	25*	6
CCc1nn2cc(C(=O)c3cc(Cl)ccc3O)cnc2c1-c1ccc(F)cc1	15	43*	1	-6	-11	-7
O=c1[nH]cnc2c1C1(CCCC1)Cc1ccccc1-2	5	-15	2	0	44*	-3

Compound activity: PubChem BioAssay, The Scripps Research Institute Molecular Screening Center
